DRD3 antagonist – blocks the human D3 dopamine receptor. P35462. D3R cells, DiscoveRx beta-arrestin luminescence, antagonist mode; active compounds read low. max response, negative = inhibition, %. actives 2.5% (n = 360,000); in the data active = max response below about -50%; inconclusive = no clear call, values can overlap the other calls
Target sequence (P35462 whole entry, looked up): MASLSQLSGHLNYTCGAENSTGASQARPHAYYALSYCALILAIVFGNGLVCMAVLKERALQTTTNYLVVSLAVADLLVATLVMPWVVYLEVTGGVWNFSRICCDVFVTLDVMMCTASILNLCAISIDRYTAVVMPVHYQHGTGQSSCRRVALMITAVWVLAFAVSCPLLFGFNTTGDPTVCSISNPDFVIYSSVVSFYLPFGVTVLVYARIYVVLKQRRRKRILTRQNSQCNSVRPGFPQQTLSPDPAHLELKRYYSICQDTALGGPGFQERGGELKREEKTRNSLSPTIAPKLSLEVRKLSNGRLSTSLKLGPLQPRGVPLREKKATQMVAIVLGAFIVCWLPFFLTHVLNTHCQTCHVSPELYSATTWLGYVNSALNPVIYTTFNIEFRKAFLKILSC
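Cells plated overnight at 1500 cells/well, then exposed to library compounds with dopamine controls for 90 minutes at 37 degrees C. DiscoveRx reagent added for 30–60 minutes at room temperature; luminescence read, quantitative HTS format.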
TDP1 cell CPT – growth inhibition of DT40 Tdp1-/-;hTDP1 cells with camptothecin (screen for TDP1 inhibitors). chicken DT40 Tdp1-/-;hTDP1 cells + 20 nM CPT, ATP luminescence, 48 h. Potency, µM (doses to about 46.2 µM), actives largely listed as inhibitors. actives 12% (n = 420,000); note: nearly all actives have a fitted effect of over 55% in size
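Chicken DT40 Tdp1-/- cells complemented with human TDP1, 400 cells/well, exposed to compounds plus 20 nM camptothecin for at least 48 h at 37 C; viability read as ATP content by CellTiter-Glo luminescence.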
ClpP mod – qHTS Assay for Activators of ClpP | purified B. subtilis ClpP, FRET peptide cleavage, 20 min | Potency, µM (top dose mostly 57.5 µM) | ATP-dependent Clp protease proteolytic subunit (Bacillus subtilis (strain 168)), P80244 | AID 651965, 2013 | actives 1.9% (n = 340,000); active = well fitted falling curve with a large enough effect; inconclusive = small, poorly fitted or top-dose-only effect; inactive = no such curve, though single readings can be large or run the other way; note: the source files actives as falling curves though it sought activators and does not explain the sign; nearly all actives have a fitted effect of over 65% in size
Target sequence (P80244 whole entry, looked up): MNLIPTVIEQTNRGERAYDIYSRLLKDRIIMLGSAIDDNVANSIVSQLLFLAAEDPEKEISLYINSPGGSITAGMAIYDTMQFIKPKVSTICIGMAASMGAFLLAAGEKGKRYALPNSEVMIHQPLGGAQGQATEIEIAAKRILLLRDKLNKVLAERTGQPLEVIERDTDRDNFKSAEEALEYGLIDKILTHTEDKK
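Purified B. subtilis ClpP, 10 microg/mL final in Tris/HCl pH8 with KCl, BSA, glycerol and Tween-20, cleaved an Abz/nitrotyrosine-quenched decapeptide. Fluorescence (ex 320, em 430) was read at 0 and 20 min at room temperature. Delta was normalized to 5.8 microM ADEP and DMSO/no-enzyme controls.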
TDP1 cell noCPT – qHTS for Inhibitors of human tyrosyl-DNA phosphodiesterase 1 (TDP1): qHTS in cells in absence of CPT; DT40 Tdp1-/- hTDP1 cells, no CPT, ATP luminescence, 48 h; Potency, µM (top dose mostly 46.2 µM), usual class: inhibitors; actives 15% (n = 420,000); note: nearly all actives have a fitted effect of over 55% in size
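No-CPT arm: Tdp1-/-;hTDP1 DT40 cells (400/well) plus compounds, incubated ≥48 hr at 37 °C. Readout CellTiter-Glo luminescence.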
IL1B secr inh – inflammasome signaling inhibition, IL-1 beta readout; actives 4.7% (n = 360,000); activity change, % at 57.5 µM; THP-1 LPS/ATP IL-1B secretion, AlphaLISA, 16 h; active compounds read low; in the data active = activity change below about -50%; inconclusive = mostly about -30% to -49%
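THP-1 cells pretreated 1 hr with compounds (up to 57.5 uM final), then stimulated with LPS (250 ng/mL final) plus ATP (1.25 mM final); secreted IL-1B measured by AlphaLISA after 16 hr, decreased signal indicating inhibition.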
D3 ag – agonists of human D3 dopamine receptor; actives 0.58% (n = 410,000); D3R DiscoveRx beta-arrestin cells, luminescence, 90 min; AID 652048; P35462; max activation, %; in the data active = max activation above about 30%
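Agonist-mode cell screen: cells plated at 1500/well and incubated overnight at 37 °C, then exposed to library compounds for 90 min at 37 °C. Detection reagent was added for 30–60 min at room temperature, and luminescence was read.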
Large screens that a line does not name were inactive. Compounds with a hit are over-represented: about 21% of the library has one in this group of screens. Unless noted, calls come from the whole dose curve; as a rule, active = well fitted inhibition curve with a large enough effect; inconclusive = small, poorly fitted or top-dose-only effect; inactive = flat fitted curve, though single readings scatter.

NNc1nc(-c2ccccc2Cl)c2cc(Br)ccc2n1	TDP1 cell CPT 21µM, TDP1 cell noCPT 5.2µM
CCC(=O)NC(=S)NNC(=O)c1ccc([N+](=O)[O-])cc1	TDP1 cell CPT inconclusive, TDP1 cell noCPT 18µM
COc1ccc(NC(=O)CCn2c(=O)c3cccn3c3ccccc32)cc1	TDP1 cell CPT inconclusive, TDP1 cell noCPT inconclusive
CCCn1nc(NC(=O)C2CCCO2)c2cc3cccc(C)c3nc21 (configuration not stated)	TDP1 cell noCPT 15µM (no result: ClpP mod)
OCCNCC(O)Cn1c2ccccc2c2ccccc21 (configuration not stated)	none
CCN(CC)c1nc(-c2ccccc2Cl)c2cc(Br)ccc2n1	TDP1 cell noCPT inconclusive (no result: DRD3 antagonist, IL1B secr inh)
CCN(CC(=O)Nc1c(F)cccc1F)C(=O)CCCc1cccs1	none
Cc1c(NC(=O)Nc2ccc([N+](=O)[O-])cc2)c(=O)n(-c2ccccc2)n1C	TDP1 cell CPT inconclusive, TDP1 cell noCPT 21µM (no result: ClpP mod)
CCOc1ccc(CN2CCN(Cc3cnc(-c4ccccc4)s3)CC2CCO)cc1 (configuration not stated)	TDP1 cell CPT inconclusive, TDP1 cell noCPT 21µM
CC(O)(c1ccccc1)c1nc(-c2ccc(F)c(Cl)c2)cs1 (configuration not stated)	TDP1 cell CPT inconclusive, TDP1 cell noCPT inconclusive
CN(O)/C=C1\C(=O)Nc2ccccc21	none
c1ccc(CSC2=NNC(c3ccccn3)S2)cc1 (configuration not stated)	TDP1 cell CPT 0.0058µM, TDP1 cell noCPT 0.16µM
Cc1ccc(C#CC[N+](C)(C)CC#Cc2ccccc2)cc1	TDP1 cell CPT 2.1µM, TDP1 cell noCPT 1.8µM, IL1B secr inh -77
Cc1nc2cc(NC(=O)CCS(=O)(=O)c3ccccc3)ccc2s1	none
CCc1ccc(N(CC(=O)NC(C)(C)C)C(=O)CCC(=O)Nc2ccccn2)cc1	none
N#Cc1ccc(OCC(O)CN2CCN(c3ncc(C(F)(F)F)cc3Cl)CC2)cc1 (configuration not stated)	TDP1 cell CPT inconclusive, TDP1 cell noCPT 15µM, IL1B secr inh -65 (no result: ClpP mod)
CC1CC(C)CN(S(=O)(=O)N2CCCC(C(=O)NCCc3ccccc3)C2)C1 (configuration not stated)	none
CN(CCNC(=O)c1cccc(N2CCCC2=O)c1)Cc1ccccc1	DRD3 antagonist -58
Cc1ccc(OCC(=O)Nc2cc(C(=O)O)cc(C(=O)O)c2)cc1C	TDP1 cell CPT 6.5µM, TDP1 cell noCPT inconclusive (no result: ClpP mod)
CCCCCCN1C[C@@H](n2cc(COC(=O)c3ccccc3)nn2)[C@H](O)C[C@@H]1c1ccc(OC)cc1	TDP1 cell CPT inconclusive, TDP1 cell noCPT inconclusive
Cc1cc(C)c(NC(=O)COC(=O)C2=COCCO2)c(Cl)c1	none
CSc1ccc(/C=C/c2nc3ccccc3n2S(=O)(=O)c2ccc(F)c(C)c2)cc1	TDP1 cell CPT 18.4µM, TDP1 cell noCPT 20.6µM (no result: DRD3 antagonist, IL1B secr inh)
Cc1ccc(C)c(Cn2c(=O)n(-c3ccc(F)cc3)c(=O)c3sc4ccccc4c32)c1	TDP1 cell CPT inconclusive, ClpP mod inconclusive (no result: DRD3 antagonist, IL1B secr inh)
COC(=O)[C@H]1C[C@H](OC(=O)NC2CC2)[C@@]2(O)CN(S(=O)(=O)c3ccc(C)cc3)CC2[C@H]1C(=O)OC (some centres not stated)	none
Cc1cccc(Nc2c([N+](=O)[O-])c(=O)oc3ccccc23)c1	none (no result: ClpP mod)
CC1CN(CC(O)COc2ccc(C(C)C)cc2)CC(C)O1 (configuration not stated)	TDP1 cell CPT inconclusive, TDP1 cell noCPT inconclusive
O=C(NCC(c1ccco1)N1CCCC1)c1cc2cc(Cl)ccc2o1 (configuration not stated)	DRD3 antagonist inconclusive, TDP1 cell CPT 18µM, TDP1 cell noCPT inconclusive
c1ccc2c(c1)nc1n2CCS1	none
CC1=C(C(=O)N2CCOCC2)C(c2ccc(O)cc2)NC(=S)N1 (configuration not stated)	none
CCCc1cc(=O)[nH]c(SCC(=O)c2ccc3c(c2)NC(=O)CO3)n1	none (no result: ClpP mod)
Cc1ccc(NC(=O)C(=O)c2cc(C)n(-c3ccc(F)cc3)c2C)cc1C	TDP1 cell CPT inconclusive, TDP1 cell noCPT 20.6µM (no result: DRD3 antagonist, IL1B secr inh)
O=C(NCCCN1CCCCC1)C1CCN(S(=O)(=O)N2CCC3(CC2)OCCO3)CC1	none
Cc1nc(N2CCOCC2)c(C#N)c2c1COC(C)(C)C2	ClpP mod 32µM
O=C(NC1CC1)c1ccc(NC(=O)C2CCCCC2)cc1	none
COC(=O)C1CCCCN1Cc1ccc2c(c1)CN(C(=O)c1ccc(F)cc1)CCO2 (configuration not stated)	none (no result: DRD3 antagonist, ClpP mod, IL1B secr inh, D3 ag)
COCCCn1c(=O)c2ccccc2n(CC(=O)Nc2ccc3c(c2)OCCO3)c1=O	none (no result: ClpP mod)
Cn1c(=O)oc2cc(S(=O)(=O)NCCN3CCN(c4ccccc4F)CC3)ccc21	DRD3 antagonist -54, TDP1 cell noCPT inconclusive
CCOC(=O)c1cc(C)n(-c2ccc(OC)c(OC)c2)c1C	TDP1 cell CPT inconclusive, TDP1 cell noCPT 18.4µM
O=C(O)c1ccc(-n2cccn2)c([N+](=O)[O-])c1	none (no result: ClpP mod)
COc1ccc(C(=O)NC2CC3CCCC(C2)N3Cc2ccccc2)c(OC)c1 (configuration not stated)	DRD3 antagonist -89.2
Clc1cccc(Cc2c(-c3ccccc3)nc3ccc(Cl)cn23)c1	TDP1 cell CPT inconclusive, TDP1 cell noCPT inconclusive
COc1cccc(-c2nc(NC(C)(C)C)c3ccccc3n2)c1O	TDP1 cell CPT inconclusive, TDP1 cell noCPT 21µM, IL1B secr inh -51
CC1(C(=O)Nc2cccc(C#N)c2)CCN1C(=O)Cc1ccc(-c2ccccc2)cc1 (configuration not stated)	TDP1 cell CPT 4.11µM, TDP1 cell noCPT 2.59µM
CC(=O)c1cccc(-c2ccnc3c2CC(C(=O)NCc2ccc(N4CCN(C)CC4)cc2)O3)c1 (configuration not stated)	TDP1 cell noCPT inconclusive
O=C(NCCCN1CCOCC1)c1cc(-c2ccc(Cl)s2)nc2ccccc12	TDP1 cell CPT inconclusive, ClpP mod inconclusive, TDP1 cell noCPT inconclusive, IL1B secr inh -78
NC(COCc1ccccc1)c1csc(Nc2cc(Oc3ccccc3)ncn2)n1 (configuration not stated)	TDP1 cell CPT inconclusive, TDP1 cell noCPT 26µM, IL1B secr inh -79
O=C(CCNC(=O)c1ccc(Cl)cc1)Nc1cccc(S(=O)(=O)N2CCCCC2)c1	TDP1 cell CPT 18µM, TDP1 cell noCPT 23µM

Screens (PubChem BioAssay)
